Only some compounds are listed: those with a hit (about 1.5% of all), similar ones and a draw of the others.
Beta2AR agonist: agonists of human beta-2 adrenergic receptor inducing internalization. P07550. response, % (concentration not given with the values). 340,000 tested, 0.43% active. Am2.2-beta2AR cells, FAP receptor internalization, flow cytometry;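 active means response above a set limit, near 3 SD of response in nonfluorescent compounds, cut at about 42% in these data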
TLR4 MyD88 comp: TLR4-MyD88 interaction inhibition in cells; HeLa CL3-4 TLR4/MyD88 BLA complementation, FRET ratio; 200,000 tested, 0.18% active; O00206+Q99836; inhibition, % at 8.4 µM; in the data active means inhibition above about 25%
Target sequence (O00206 whole entry, looked up): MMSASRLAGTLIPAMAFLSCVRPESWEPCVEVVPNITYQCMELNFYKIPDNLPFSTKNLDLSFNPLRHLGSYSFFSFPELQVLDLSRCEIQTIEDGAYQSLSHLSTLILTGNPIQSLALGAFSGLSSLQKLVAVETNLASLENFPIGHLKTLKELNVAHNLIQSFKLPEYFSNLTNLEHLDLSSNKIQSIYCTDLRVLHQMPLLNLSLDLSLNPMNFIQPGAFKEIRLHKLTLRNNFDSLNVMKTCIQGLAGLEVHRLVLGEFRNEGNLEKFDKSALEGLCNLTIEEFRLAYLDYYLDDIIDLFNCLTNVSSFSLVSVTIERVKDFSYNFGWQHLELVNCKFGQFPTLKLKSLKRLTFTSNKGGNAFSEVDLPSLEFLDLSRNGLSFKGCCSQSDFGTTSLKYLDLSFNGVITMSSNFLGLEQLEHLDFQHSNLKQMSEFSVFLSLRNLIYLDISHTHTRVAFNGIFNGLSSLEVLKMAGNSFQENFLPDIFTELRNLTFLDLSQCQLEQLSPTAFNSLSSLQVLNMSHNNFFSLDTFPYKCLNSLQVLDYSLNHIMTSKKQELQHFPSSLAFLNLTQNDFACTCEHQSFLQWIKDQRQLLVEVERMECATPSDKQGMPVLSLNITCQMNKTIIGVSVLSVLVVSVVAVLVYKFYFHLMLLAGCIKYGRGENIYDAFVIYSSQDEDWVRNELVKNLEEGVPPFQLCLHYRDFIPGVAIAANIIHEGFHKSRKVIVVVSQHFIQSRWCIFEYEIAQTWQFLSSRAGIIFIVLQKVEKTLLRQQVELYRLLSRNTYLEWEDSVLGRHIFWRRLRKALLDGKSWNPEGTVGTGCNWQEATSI
Target sequence (Q99836 whole entry, looked up): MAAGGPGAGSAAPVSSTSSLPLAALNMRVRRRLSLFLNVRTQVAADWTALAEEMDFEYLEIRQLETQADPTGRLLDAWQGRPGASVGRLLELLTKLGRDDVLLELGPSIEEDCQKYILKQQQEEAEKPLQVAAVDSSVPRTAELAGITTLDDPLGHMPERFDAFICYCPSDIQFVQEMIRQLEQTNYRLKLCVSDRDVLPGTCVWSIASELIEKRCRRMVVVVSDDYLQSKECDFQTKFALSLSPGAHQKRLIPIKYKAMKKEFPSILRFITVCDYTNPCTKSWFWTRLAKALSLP
TLR9-MyD88 block: inhibitors of human TLR9-MyD88 binding. Q9NR96+Q99836. CHO BLA complementation TLR9-MyD88, CCF4 FRET ratio. inhibition, % at 4.98 µM. 340,000 tested, 0.21% active;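 active means inhibition above the mean over all tested compounds plus 3 SD, cut at about 21% in these data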
NOD2-RIPK2 inh: inhibitors of human NOD2-RIPK2 interaction; O43353; CHO BLA complementation NOD2-RIPK2, CCF4 ratio; inhibition, % at 4.98 µM; 360,000 tested, 0.38% active; AID 624267; in the data active means inhibition above about 21%
ABHD5-PLIN5 inh: ABHD5-PLIN5 protein interaction inhibition. Q00G26+Q8WTS1. Split G. princeps luciferase complementation, luminescence, 4 h. inhibition, % at 4 µM. 360,000 tested, 0.78% active. AID 602281;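 active means inhibition above the mean inhibition across every tested compound plus 3 SD, cut at about 22% in these data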
NTR1 ag: NTR1 (human) agonism; P30989; NTR1-U2OS beta-arrestin-GFP spot imaging, agonist mode; activation, % at 20 µM; 330,000 tested, 0.17% active; AID 493036;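 active means activation at or above 40% of the spot to cytoplasm intensity ratio, with at least 20 cells analyzed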
TLR4-MyD88 conf: TLR4-MyD88 interaction inhibition confirmed | shares compounds with TLR4 MyD88 comp | HeLa CL3-4 BLA complementation, CCF4 FRET ratio | inhibition, % at 8.4 µM | 350 tested, 50% active | AID 941;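 active means mean inhibition across three repeat runs above about 25% carried over from the earlier screen, limit read from the data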
BLA inhibitor ct: beta-lactamase inhibition flagged in TLR4-MyD88 counter-screen. 350 tested, 63% active. HeLa BLA reporter, CCF4 FRET ratio. inhibition, % at 8.4 µM. shares compounds with TLR4 MyD88 comp. AID 1237;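 active means mean inhibition over three repeats above about 26% taken from the earlier screen, limit read from the data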;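 further: HeLa cells stably expressing beta-lactamase reporter as counterscreen for TLR4-MyD88 inhibitors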
TLR9-MyD88 conf: confirmation of human TLR9-MyD88 binding inhibitors; CHO TLR9/MyD88 BLA complementation, CCF4 FRET ratio; inhibition, % at 4.98 µM; 680 tested, 51% active; shares compounds with TLR9-MyD88 block;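 active means mean inhibition across three repeats above about 21% taken from the earlier screen, limit read from the data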;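 further: blue over green emission ratio reports constitutive TLR9 MyD88 association via BLA complementation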
BLA nonselective: counter-screen for TLR9-MyD88 inhibitors: non-selective beta-lactamase inhibitors; shares compounds with TLR9-MyD88 block; CHO-BLA cells, CCF4 FRET ratio, BLA reporter; inhibition, % at 4.98 µM; 680 tested, 7% active;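 active means mean inhibition above a 50% cutoff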;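 further: counterscreen of TLR9-MyD88 hits on CMV-driven BLA in CHO-K1 cells; higher means less blue over green ratio so more BLA blockade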
TLR9 CHO tox: CHO cell toxicity counter-screen for TLR9-MyD88 inhibitors | 680 tested, 39% active | inhibition, % at 4.98 µM | shares compounds with TLR9-MyD88 block | AID 588336 | TLR9-MyD88 CHO cells cytotoxicity, luminescence; in the data active means inhibition above about 11%
ABHD5-PLIN5 conf: ABHD5-PLIN5 interaction inhibition, confirmed. AID 651612. inhibition, % at 4 µM. 2,200 tested, 67% active. shares compounds with ABHD5-PLIN5 inh. biochemical ABHD5-PLIN5 interaction, luminescence; in the data active means inhibition above about 23%
HNF4 split-luc: active in HNF4 split-luciferase counter-screen for ABHD5-PLIN5 inhibitors; shares compounds with ABHD5-PLIN5 inh; HNF4 dimerization, luminescence, biochemical; inhibition, % at 4 µM; 2,200 tested, 77% active;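 active means mean inhibition across replicate wells exceeding the computed hit threshold, cut at about 13% in these data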;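 further: light from luciferase halves that rejoin when HNF4 fusion proteins dimerize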
Large screens that a line does not name were inactive (follow-up assays come after a bar, where shown).

CC(=O)C1=C(C)NC(SCSc2ccccc2)=C(C#N)C1c1cccnc1 (centres undefined)	none (no result: Beta2AR agonist, TLR9-MyD88 block, NOD2-RIPK2 inh, ABHD5-PLIN5 inh)
CN(C(=O)c1ccc(NC(=O)Cc2ccc(NC(=O)C3CCCN(C(=O)C4CCC4)C3)cc2)cc1)C1CCCC1 (centres undefined)	none (no result: TLR4 MyD88 comp, NTR1 ag)
CC1CC2(CCCC2)N(C(=O)c2ccccc2)Cc2ccccc21 (centres undefined)	none
Cc1cccc(C)c1NC(=O)C1(C)CN(S(C)(=O)=O)CC(=O)N1C1CC1 (centres undefined)	none (no result: Beta2AR agonist, TLR4 MyD88 comp, TLR9-MyD88 block, NTR1 ag)
Cc1ccccc1OC1(C)CCN(Cc2ccc(-c3ccccn3)cc2)C1 (centres undefined)	none (no result: Beta2AR agonist, TLR4 MyD88 comp, TLR9-MyD88 block, NTR1 ag)
Cc1ccc(NC(=O)/C(C#N)=C/c2cn(CC(=O)NCc3ccco3)c3ccccc23)cc1C	TLR4 MyD88 comp 59.8, TLR9-MyD88 block 35.8 | TLR4-MyD88 conf 53.9 | BLA inhibitor ct 80.0 | TLR9-MyD88 conf inactive | BLA nonselective inactive | TLR9 CHO tox 27.8
O=[N+]([O-])c1ccc(NC(=S)NCc2ccc(F)cc2)cc1	none (no result: TLR4 MyD88 comp)
CCN(CC)CCNc1ncnc2c1sc1nc(N3CCOCC3)c3c(c12)CCCC3	none (no result: TLR4 MyD88 comp)
Nc1ccc2c(c1)C/C(=C/c1ccco1)C2=O	TLR4 MyD88 comp 32.4, TLR9-MyD88 block 23.6 | TLR4-MyD88 conf 26.2 | BLA inhibitor ct 54.5 | TLR9-MyD88 conf 23.2 | BLA nonselective inactive | TLR9 CHO tox inactive
COc1ccc(C(=O)c2sc3nc(-c4ccccc4)ccc3c2N)cc1OC	TLR4 MyD88 comp 36.3, TLR9-MyD88 block 33.3 | TLR4-MyD88 conf 38.1 | BLA inhibitor ct 57.0 | TLR9-MyD88 conf 43.0 | BLA nonselective inactive | TLR9 CHO tox inactive
COc1cccc(C2=CC(c3ccccc3)n3ncnc3N2)c1 (centres undefined)	none (no result: Beta2AR agonist, TLR9-MyD88 block, NOD2-RIPK2 inh, ABHD5-PLIN5 inh)
CCCCN(C)CC(O)Cn1cc(/C=C/C(=O)c2cccs2)c2ccccc21 (centres undefined)	TLR4 MyD88 comp 38.8, TLR9-MyD88 block 46.5, NOD2-RIPK2 inh 44.1 (no result: NTR1 ag) | TLR4-MyD88 conf 39.0 | BLA inhibitor ct 67.8 | TLR9-MyD88 conf 30.1 | BLA nonselective inactive | TLR9 CHO tox inactive
CCN(CC)c1ccc(/C=C(/C#N)c2nc3ccc(C)cc3[nH]2)c(OC(C)C)c1	TLR4 MyD88 comp 35.2, TLR9-MyD88 block 22.7, NOD2-RIPK2 inh 34.3 | TLR4-MyD88 conf inactive | BLA inhibitor ct 35.5 | TLR9-MyD88 conf 20.9 | BLA nonselective inactive | TLR9 CHO tox inactive
Cn1c(=O)c(NC2CCCCC2)c2c3c(cccc31)C(=O)c1ccccc1-2	TLR4 MyD88 comp 48.2, TLR9-MyD88 block 22.2 | TLR4-MyD88 conf inactive | BLA inhibitor ct 48.7 | TLR9-MyD88 conf inactive | BLA nonselective inactive | TLR9 CHO tox inactive
CC(=O)Nc1sc(/C(C#N)=C\c2cccc(Cl)c2)nc1-c1ccc(C)cc1	TLR4 MyD88 comp 31.1, TLR9-MyD88 block 32.0 (no result: NTR1 ag) | TLR4-MyD88 conf 86.3 | BLA inhibitor ct 111.9 | TLR9-MyD88 conf 79.8 | BLA nonselective 80.6 | TLR9 CHO tox inactive
O=C(O)c1ccccc1-c1ccc(/C=C/c2cc(C(F)(F)F)[nH]c(=O)n2)o1	TLR4 MyD88 comp 26.4, TLR9-MyD88 block 38.9 | TLR4-MyD88 conf inactive | BLA inhibitor ct 32.9 | TLR9-MyD88 conf 24.6 | BLA nonselective inactive | TLR9 CHO tox inactive
Fc1ccc(C2=CC(c3ccc(Br)o3)n3ncnc3N2)cc1 (centres undefined)	TLR4 MyD88 comp 27.6, TLR9-MyD88 block 25.1, NOD2-RIPK2 inh 21.6 (no result: NTR1 ag) | TLR4-MyD88 conf inactive | BLA inhibitor ct 26.2 | TLR9-MyD88 conf inactive | BLA nonselective inactive | TLR9 CHO tox inactive
CSc1ccc(Cn2c(C)c(C(=O)NCc3ccc(F)cc3)sc2=O)cc1	none (no result: Beta2AR agonist, TLR4 MyD88 comp, TLR9-MyD88 block, NTR1 ag)
O=C(c1ccccc1)N(c1ccccc1)c1ccccc1O	none (no result: TLR4 MyD88 comp, NTR1 ag)
CCCCCCCCNC(C)C(O)c1ccc(SC(C)C)cc1 (centres undefined)	none
CC1(C)CC(=O)C(C(C2=C(O)CC(C)(C)CC2=O)c2cccs2)C(=O)C1 (centres undefined)	Beta2AR agonist 68.2, TLR4 MyD88 comp 25.4, ABHD5-PLIN5 inh 40.6 | TLR4-MyD88 conf inactive | BLA inhibitor ct inactive | ABHD5-PLIN5 conf 64.3 | HNF4 split-luc 68.5
S=c1sc2c(Cl)ncnc2n1-c1ccccc1	Beta2AR agonist 103.5, TLR4 MyD88 comp 52.0, TLR9-MyD88 block 28.8, NOD2-RIPK2 inh 53.5 (no result: NTR1 ag) | TLR4-MyD88 conf 47.4 | BLA inhibitor ct 26.1 | TLR9-MyD88 conf 26.3 | BLA nonselective inactive | TLR9 CHO tox 24.9
O=c1cnn(Cc2ccc(F)cc2)c2ccccc12	none (no result: TLR4 MyD88 comp)
Brc1cc(Br)c2nc(-c3ccc(N4CCOCC4)cc3)ccc2c1	TLR4 MyD88 comp 29.0, TLR9-MyD88 block 39.5, NOD2-RIPK2 inh 26.7 (no result: NTR1 ag) | TLR4-MyD88 conf inactive | BLA inhibitor ct 29.8 | TLR9-MyD88 conf 43.2 | BLA nonselective inactive | TLR9 CHO tox inactive
O=C1CC(c2ccc(O)cc2)Oc2cc(O)cc(O)c21 (centres undefined)	none
CCOC(=O)/C(=C\c1cccnc1)C(=O)c1cc(C(C)=O)c(Nc2ccccc2)s1	Beta2AR agonist 103.8, TLR4 MyD88 comp 49.4, TLR9-MyD88 block 41.4, NOD2-RIPK2 inh 89.4, ABHD5-PLIN5 inh 90.2 | TLR4-MyD88 conf 53.2 | BLA inhibitor ct 40.9 | TLR9-MyD88 conf 49.5 | BLA nonselective inactive | TLR9 CHO tox 98.0
